This note sets out measurements from PubChem BioAssay.

Activity calls are given as the source filed them.

In experiment [1] the test system is Plasmodium falciparum Sir2 (PF13_0152, Sir2A). Kind of experiment: Plasmodium falciparum Sir2A binding compounds – biochemical, small-molecule microarray, 635 nm fluorescence, primary screen (AID 1098).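 Further: score merges spot fluorescence intensity with its signal-to-noise ratio.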 As to conditions: fluorescence 635 nm, higher = more signal.
Experiment [2] is described as follows: probe aDKK1 binding to arrayed compounds – biochemical, biotinylated probe, 635/667 nm fluorescence, primary screen (AID 1099).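 Further: score merges 667nm spot fluorescence with signal to noise across triplicate slides.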 As to conditions: small-molecule microarray, higher = more signal.
Experiment [3] in a line: probe aCHRDL2 binding to arrayed compounds – biochemical, biotinylated probe, 635/667 nm fluorescence, primary screen (AID 1100). As to conditions: small-molecule microarray, higher = more signal.
A short description of experiment [4]: change in splice reporter luminescence, either direction, cell-based, HEK293, spliceosome inhibition project, primary screen (AID 1101).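 Further: HEK293 cells carrying a splicing-competent luciferase reporter gene; test concentration not given here.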 As to conditions: HEK293 splicing luciferase reporter, 24 h, higher = more signal, called active from +8 up or from −8 down. On the technique in general: A reporter such as luciferase makes a cellular process visible.
Experiment [5] concerns the target Fibroblast growth factor 10 (Homo sapiens) (UniProt O15520). Kind of experiment: compounds binding fibroblast growth factor 10 – biochemical, small-molecule microarray, 635 nm fluorescence, primary screen (AID 1102). The note with it: FGF10 binding, fluorescence 635 nm, higher = more signal.
Experiment [6] relates to glycogen synthase kinase-3 (GSK3A per assay name; protocol says GSK3B). Kind of experiment: compounds binding glycogen synthase kinase-3 – biochemical, small-molecule microarray, 635 nm fluorescence, GSK3A, primary screen (AID 1103). Further: the record names both GSK3A and GSK3B. The note with it: fluorescence 635 nm, higher = more signal.
For experiment [7], the target named is Epidermal growth factor receptor (Homo sapiens) (UniProt P00533). Kind of experiment: compounds binding epidermal growth factor receptor – biochemical, small-molecule microarray, 635 nm fluorescence, primary screen (AID 1104).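 Further: score merges 667 nm emission intensity with spot signal to noise over triplicate slides.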 As to conditions: EGFR binding, higher = more signal.
Chain of Epidermal growth factor receptor (Homo sapiens) (P00533 whole entry, looked up): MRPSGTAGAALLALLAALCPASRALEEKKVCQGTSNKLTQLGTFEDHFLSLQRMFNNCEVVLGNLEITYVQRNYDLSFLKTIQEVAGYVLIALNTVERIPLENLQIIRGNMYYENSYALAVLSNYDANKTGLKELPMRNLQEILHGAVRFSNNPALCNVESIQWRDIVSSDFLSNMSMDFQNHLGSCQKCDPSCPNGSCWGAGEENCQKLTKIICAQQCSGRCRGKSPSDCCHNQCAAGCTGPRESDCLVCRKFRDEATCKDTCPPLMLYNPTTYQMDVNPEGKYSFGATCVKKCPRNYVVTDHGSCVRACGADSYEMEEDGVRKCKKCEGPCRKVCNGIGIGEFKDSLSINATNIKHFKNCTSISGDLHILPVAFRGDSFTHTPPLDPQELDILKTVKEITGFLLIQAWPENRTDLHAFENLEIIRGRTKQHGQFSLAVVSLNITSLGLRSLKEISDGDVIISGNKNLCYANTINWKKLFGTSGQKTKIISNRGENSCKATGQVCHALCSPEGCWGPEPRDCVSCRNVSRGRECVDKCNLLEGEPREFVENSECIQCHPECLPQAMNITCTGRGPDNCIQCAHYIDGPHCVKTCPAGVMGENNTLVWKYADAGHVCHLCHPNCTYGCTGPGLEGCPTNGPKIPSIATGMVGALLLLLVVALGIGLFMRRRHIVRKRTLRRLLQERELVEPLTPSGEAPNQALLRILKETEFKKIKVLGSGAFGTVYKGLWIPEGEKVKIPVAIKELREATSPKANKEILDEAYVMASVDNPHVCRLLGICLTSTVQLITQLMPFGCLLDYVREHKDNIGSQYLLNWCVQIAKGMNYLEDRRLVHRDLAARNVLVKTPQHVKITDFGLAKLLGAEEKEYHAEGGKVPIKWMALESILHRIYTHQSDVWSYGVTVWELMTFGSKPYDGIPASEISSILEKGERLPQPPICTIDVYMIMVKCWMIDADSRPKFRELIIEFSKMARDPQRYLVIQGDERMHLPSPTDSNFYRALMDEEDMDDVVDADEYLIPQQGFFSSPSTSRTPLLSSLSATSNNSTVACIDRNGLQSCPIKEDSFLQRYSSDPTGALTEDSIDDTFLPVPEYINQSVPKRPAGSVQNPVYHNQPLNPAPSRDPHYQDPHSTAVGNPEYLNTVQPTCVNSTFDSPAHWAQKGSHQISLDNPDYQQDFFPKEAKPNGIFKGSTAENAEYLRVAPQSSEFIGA
The target in experiment [8] is Follistatin-related protein 3 (Homo sapiens) (UniProt O95633). The experiment can be described thus: compounds binding follistatin-related protein 3 – biochemical, small-molecule microarray, 635 nm fluorescence, primary screen (AID 1105).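 Further: score merges emission near 667 nm and signal to noise per printed spot across three slides.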 As to conditions: FSTL3 binding, higher = more signal.
Chain of Follistatin-related protein 3 (Homo sapiens) (O95633 whole entry, looked up): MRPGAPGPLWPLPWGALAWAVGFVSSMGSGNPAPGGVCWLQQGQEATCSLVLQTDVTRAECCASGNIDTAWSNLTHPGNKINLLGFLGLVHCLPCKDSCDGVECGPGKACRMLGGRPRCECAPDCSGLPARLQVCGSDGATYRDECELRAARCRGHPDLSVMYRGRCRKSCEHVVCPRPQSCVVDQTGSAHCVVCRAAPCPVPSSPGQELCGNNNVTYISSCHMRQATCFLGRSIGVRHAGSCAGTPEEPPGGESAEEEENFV
For experiment [9], the target named is Dickkopf-related protein 1 (Homo sapiens) (UniProt O94907). The experiment can be described thus: small molecules binding DKK1 protein – biochemical, small-molecule microarray, 635 nm fluorescence scan, primary screen (AID 1106).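 Further: score merges emission near 667 nm with signal to noise over three replicate slides.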 The note with it: higher = more signal.
Chain of Dickkopf-related protein 1 (Homo sapiens) (O94907 whole entry, looked up): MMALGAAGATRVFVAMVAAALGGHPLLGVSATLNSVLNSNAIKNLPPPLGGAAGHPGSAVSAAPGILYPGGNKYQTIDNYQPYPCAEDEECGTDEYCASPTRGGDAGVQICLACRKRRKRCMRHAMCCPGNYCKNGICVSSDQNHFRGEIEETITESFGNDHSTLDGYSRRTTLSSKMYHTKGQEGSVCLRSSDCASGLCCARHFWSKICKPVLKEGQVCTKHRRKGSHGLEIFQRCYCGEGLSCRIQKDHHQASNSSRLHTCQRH
In experiment [10] the test system is Inhibin beta A chain (activin A). The experiment can be described thus: small molecules binding activin A – biochemical, small-molecule microarray, 635 nm fluorescence scan, primary screen (AID 1107).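 Further: mouse activin A protein probed at 4.33 µg/mL on printed slides; score merges bound-protein fluorescence near 667 nm with spot signal-to-noise.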 As to conditions: INHBA, higher = more signal.
Experiment [11] relates to Human papillomavirus type 1a protein E7 (residues 44-93). The experiment can be described thus: small molecules binding HPV E7 44-93 – biochemical, small-molecule microarray, residues 44-93, 635 nm fluorescence, primary screen (AID 1108).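 Further: E7 fragment applied at 1 µg/mL in TBST for 1 h at 4 C; score combines spot fluorescence with its signal to noise ratio.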 The note with it: fluorescence 635 nm, higher = more signal.
The nature of experiment [12]: hepatitis C replication reporter changes, two-sided – Huh7 cells, luciferase reporter, HCV replication inhibitor project, primary screen (AID 1109).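 Further: huh7 hepatoma cells harbouring a luciferase neomycin HCV replicon reporter; luciferase luminescence as measure of HCV replicon replication; test concentration not given here.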 As to conditions: Huh7 HCV replicon luciferase reporter, 48 h; higher = more signal.
For experiment [13], the target named is Left-right determination factor 2 (Homo sapiens) (UniProt O00292). The experiment can be described thus: small molecules binding LEFTY2 protein – biochemical, small-molecule microarray, 635 nm fluorescence scan, primary screen (AID 1110). The note with it: higher = more signal.
Chain of Left-right determination factor 2 (Homo sapiens) (O00292 whole entry, looked up): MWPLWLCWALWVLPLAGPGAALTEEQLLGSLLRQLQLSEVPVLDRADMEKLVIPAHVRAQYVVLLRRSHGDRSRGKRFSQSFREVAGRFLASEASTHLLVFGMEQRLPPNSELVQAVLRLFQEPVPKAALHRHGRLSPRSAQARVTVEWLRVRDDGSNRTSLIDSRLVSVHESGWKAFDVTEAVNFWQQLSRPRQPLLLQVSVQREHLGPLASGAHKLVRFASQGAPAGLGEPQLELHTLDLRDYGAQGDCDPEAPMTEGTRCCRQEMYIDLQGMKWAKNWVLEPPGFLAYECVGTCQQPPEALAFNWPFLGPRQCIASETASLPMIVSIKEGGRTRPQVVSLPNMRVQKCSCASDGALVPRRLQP
The target of experiment [14] is Calmodulin-1 (Homo sapiens) (UniProt P0DP23). Kind of experiment: small molecules binding calmodulin-1 with EGTA – biochemical, small-molecule microarray, Cy5-labelled CALM1, profiling panel (AID 1111).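 Further: labelled calmodulin applied in Tris saline Tween buffer holding calcium plus EGTA and DTT.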 The note with it: Cy5-CALM1 binding fluorescence, higher = more signal.
Experiment [15] has the same target. The experiment can be described thus: small molecules binding Ca-loaded calmodulin-1 – biochemical, small-molecule microarray, Cy5-labelled CALM1, plus calcium, artefact control for SMM control-protein annotation, profiling panel (AID 1112).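 Further: score merges spot fluorescence with signal to noise from triplicate slides.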 As to conditions: Cy5-CALM1 binding fluorescence, higher = more signal.
Experiment [16] can be described thus: probe aWnt5a binding to arrayed compounds – biochemical, biotinylated probe, 635/667 nm fluorescence, primary screen (AID 1113).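 Further: score merges 667 nm fluorescence intensity with signal-to-noise per printed feature.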 As to conditions: small-molecule microarray, higher = more signal.
Experiment [17] in a line: probe aShh binding to arrayed compounds – biochemical, biotinylated probe, 635/667 nm fluorescence, primary screen (AID 1114).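 Further: probe is biotin-labelled aShh protein from a stem cell growth factor screen; measures binding of labelled protein to compounds printed on the slide; score merges feature fluorescence at 667 nm with signal-to-noise.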 As to conditions: small-molecule microarray, higher = more signal.
Experiment [18] is described as follows: probe aNog binding to arrayed compounds – biochemical, biotinylated probe, 635/667 nm fluorescence, primary screen (AID 1115).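 Further: probe is biotinylated aNog protein used at 0.15 µg/mL for 1 h at 4 C; z-score combines 667 nm fluorescence of each spot with its signal to noise.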 As to conditions: small-molecule microarray, higher = more signal.
The target of experiment [19] is Torsin-1A-interacting protein 1 (Homo sapiens) (UniProt Q5JTV8). The experiment can be described thus: compound microarray binding of lysate hLAP1 – cell lysate, small-molecule microarray, COS7 lysate, 635/667 nm fluorescence, primary screen (AID 1116). The note with it: 635 nm fluorescence, higher = more signal.
Chain of Torsin-1A-interacting protein 1 (Homo sapiens) (Q5JTV8 whole entry, looked up): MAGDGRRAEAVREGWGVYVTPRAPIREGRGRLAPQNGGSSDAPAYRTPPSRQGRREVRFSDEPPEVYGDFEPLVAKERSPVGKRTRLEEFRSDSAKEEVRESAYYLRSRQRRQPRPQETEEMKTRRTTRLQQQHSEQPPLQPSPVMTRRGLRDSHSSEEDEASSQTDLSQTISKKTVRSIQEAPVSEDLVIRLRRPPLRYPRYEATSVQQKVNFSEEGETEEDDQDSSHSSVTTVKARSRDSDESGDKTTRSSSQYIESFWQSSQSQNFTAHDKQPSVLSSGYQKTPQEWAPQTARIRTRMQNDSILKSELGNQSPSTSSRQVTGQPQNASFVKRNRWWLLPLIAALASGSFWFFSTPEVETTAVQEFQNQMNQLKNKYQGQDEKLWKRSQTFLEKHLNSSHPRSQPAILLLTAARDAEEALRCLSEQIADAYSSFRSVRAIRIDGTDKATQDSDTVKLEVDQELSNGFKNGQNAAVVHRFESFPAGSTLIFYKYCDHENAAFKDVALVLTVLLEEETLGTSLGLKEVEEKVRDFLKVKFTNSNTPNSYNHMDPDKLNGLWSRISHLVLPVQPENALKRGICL
Experiment [20] deals with Alpha-bungarotoxin (Bungarus multicinctus) (UniProt P60615). Kind of experiment: compounds binding labelled alpha-BTX control protein – biochemical, small-molecule microarray, Alexa647 label, 635/667 nm fluorescence, artefact control for SMM control protein annotation, profiling panel (AID 1117). As to conditions: alpha-BTX-A647 binding fluorescence, higher = more signal.
Chain of Alpha-bungarotoxin (Bungarus multicinctus) (P60615 whole entry, looked up): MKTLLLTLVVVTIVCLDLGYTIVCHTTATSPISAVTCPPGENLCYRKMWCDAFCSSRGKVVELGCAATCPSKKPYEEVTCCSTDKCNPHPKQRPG

Chain of Fibroblast growth factor 10 (Homo sapiens) (O15520 whole entry, looked up): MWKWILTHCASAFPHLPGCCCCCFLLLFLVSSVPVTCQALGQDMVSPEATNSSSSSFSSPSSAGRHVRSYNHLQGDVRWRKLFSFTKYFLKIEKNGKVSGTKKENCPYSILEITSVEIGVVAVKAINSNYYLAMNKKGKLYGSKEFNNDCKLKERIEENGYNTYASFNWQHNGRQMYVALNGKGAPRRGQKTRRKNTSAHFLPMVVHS

For the molecule `COc1ccc([Si](C)(C)[C@@H]2[C@@H](CCn3cc([C@H](O)c4ccccc4)nn3)O[C@]3(C(=O)N(c4ccccc4)c4ccccc43)[C@H]2C)cc1`, the composite z-score is 0.548 in [1]; -0.016 in experiment [2]; -0.142 in experiment [3]; 0.23 in [5]; -0.15 in experiment [6]; -0.302 in experiment [7]. In addition, the composite z-score was 0.115 in [8]; 0.181 in [9]; 0.372 in experiment [10]; -0.0404 in experiment [11]; -0.184 in experiment [13]; 0.052 in [14]. Besides, the composite z-score in experiment [15] was -0.336; in experiment [16] it was -0.096; in [17] it was 0.413; in experiment [18] it was 0.383; in [19], 0.0664; in experiment [20], 0.351. Moreover, the values for the z-score in experiment [4] and in [12] were -1.18 (inactive) and -3.76, respectively.
In the case of `Cc1ccc(C(C)CC(O)C2C=CC3C(=O)N(c4ccccc4)C(=O)C3N2Nc2ccc(C#N)cc2)o1` (stereo not given), the composite z-score is 0.966 in [1]; 0.846 in experiment [2]; 0.539 in experiment [3]; 1.12 in [5]; 1.08 in experiment [6]; 0.202 in experiment [7]. The composite z-score was 0.913 in experiment [8]; -0.0435 in experiment [9]; 0.607 in experiment [10]; 1.42 in experiment [11]; 0.168 in experiment [13]; 1.48 in experiment [14]. For the same molecule, the composite z-score in experiment [15] was 0.314; in experiment [16] it was -0.0044; in [17], 0.138; in experiment [18], 0.526; in experiment [19] it was 1.16; in experiment [20], 1.17. Further, the z-score in experiment [4] was 3.02 (inactive); in experiment [12], 0.0453.
`COc1ccc(C(O)C2C=CC3C(=O)N(c4ccccc4)C(=O)C3N2Nc2ccccc2)cc1` (stereo not given): the composite z-score was 0.97 in [1]; -0.0903 in [2]; 0.637 in experiment [3]; 1.31 in experiment [5]; 0.592 in experiment [6]; 0.199 in experiment [7]. The composite z-score in [8] is 1.37; in experiment [9] it was -0.0198; in [10], 1.04; in [11] it was 1.39; in [13], -0.13; in [14], 0.553. In addition, the composite z-score is 0.147 in [15]; 0.0102 in experiment [16]; -0.0243 in experiment [17]; 0.36 in experiment [18]; 0.272 in experiment [19]; 2.13 in experiment [20]. Moreover, the z-score is 1.68 (inactive) in [4] and -0.454 in experiment [12].
Take `C=CCNC(=O)[C@H]1[C@@H]2C(=O)O[C@@H](c3ccccc3)[C@@H](c3ccccc3)N2[C@@H](c2ccc(O)cc2)[C@]12C(=O)N(C(=O)OCCOC)c1ccc(C#CCC(C(=O)OC)C(=O)OC)cc12`: the composite z-score came out at 1.37 in experiment [1]; 0.119 in experiment [2]; 0.236 in experiment [3]; 1.1 in experiment [5]; 1.19 in experiment [6]; 0.564 in experiment [7]. In addition, the composite z-score in [8] stood at 0.914; in experiment [9], 0.641; in [10], 0.23; in [11] it was 1.07; in [13], 0.798; in experiment [14], 1.5. Also, the composite z-score is 0.475 in [15]; -0.147 in experiment [16]; -0.154 in [17]; 0.0213 in experiment [18]; 1.48 in experiment [19]; 0.201 in experiment [20]. The figures for the z-score in experiment [4] and in experiment [12] were 0.173 (inactive) and -1.53, respectively.
On to `COC(=O)C(CC#Cc1ccc2c(c1)[C@]1(C(=O)N2)[C@H](C(=O)Nc2nc3ccccc3s2)[C@H]2C(=O)O[C@H](c3ccccc3)[C@H](c3ccccc3)N2[C@@H]1c1ccc(OCCO)cc1)C(=O)OC`, for which the composite z-score in [1] was determined as 0.912; in [2], 0.277; in experiment [3], 0.575; in [5] it was 1.15; in experiment [6], 1.21; in experiment [7] it was 0.468. Moreover, the composite z-score is 1.19 in experiment [8]; 0.344 in experiment [9]; 0.519 in experiment [10]; 1.39 in experiment [11]; 0.768 in experiment [13]; 1.52 in experiment [14]. Besides, the composite z-score came out at 0.326 in experiment [15]; 0.189 in experiment [16]; 0.427 in [17]; 1 in experiment [18]; 2.02 in experiment [19]; 1.62 in experiment [20]. Further, the values for the z-score in experiment [4] and in experiment [12] were -1.25 (inactive) and -1.85, respectively.
As to `COc1cc(NN2C(C(O)C3CCCCC3)C=CC3C(=O)N(C)C(=O)C32)cc(OC)c1OC` (stereo not given), the composite z-score in experiment [1] is 1.04; in experiment [2], 1.05; in experiment [3] it was 1.1; in experiment [5], 0.144; in experiment [6], 1.17; in experiment [7], 0.203. The composite z-score in experiment [8] is 1.06; in experiment [9], -1.47; in experiment [10], 0.823; in experiment [11], 1.44; in experiment [13], 0.0347; in experiment [14], 2.01. The composite z-score amounted to 0.964 in experiment [15]; 0.265 in experiment [16]; 0.417 in experiment [17]; 1.32 in experiment [18]; 1.32 in [19]; 1.72 in experiment [20]. The z-score is 1.1 (inactive) in experiment [4] and -0.611 in experiment [12].
